Data on seven compounds can be found in PubChem BioAssay (Tox21).

Values without a mark were called inactive. Results filed as inconclusive are left out. Calls of active or inactive are those of the source. Unless noted, calls follow the shape of the full dose curve.

Experiment [1] is described as follows: Nuclear factor erythroid 2-related factor 2/antioxidant responsive element (Nrf2/ARE) small molecule agonists: qHTS cell viability counter screen in human keratinocytes (AID 1919968; active = well fitted curve in the direction sought with a large enough effect in the repeat runs; an effect the other way counts as inactive or inconclusive; also: nearly all actives have a fitted effect of over 55% in size). Put shortly:
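Cytotoxicity was multiplexed with the Nrf2/ARE luciferase assay in the same wells. Stably transfected HaCaT keratinocytes were treated with test compounds for 23 h at 37 C. Cell viability was then measured by CellTiter-Fluor fluorescence.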
(In general: In qHTS, concentration-response curves come from the screen itself.)

In experiment [2] the target is Gonadotropin-releasing hormone receptor (Homo sapiens) (UniProt P30968). The experiment is described as follows: Human gonadotropin-releasing hormone receptor (GnRHR) small molecule agonists, calcium flux assay in GnRHR-HEK293 cells (AID 1920063). Also: nearly all actives have a fitted effect of over 35% in size. The method in brief:
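Agonist activity was measured as intracellular calcium flux in HEK293 cells engineered to stably express human GnRHR. After dye loading for 1 hour at 37 C, compounds in DMSO were added and fluorescence was followed for 3 minutes.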
(Calcium flux is commonly read through the fluorescence of an indicator in the cells.)

Experiment [3] deals with KiSS-1 receptor (Homo sapiens) (UniProt Q969F8). Put plainly: Human kisspeptin (KISS1R) small molecule agonists, calcium flux assay in KISS1R-HEK293 cells (AID 1920064; active = well fitted curve in the direction sought with a large enough effect in the repeat runs; an effect the other way counts as inactive or inconclusive). Put shortly: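 Agonist activity is monitored as intracellular calcium rise in engineered HEK293 cells carrying human KISS1R. Cells are dye-loaded for 1 h at 37 C before compound addition, and fluorescence is recorded for 3 min.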
Chain of KiSS-1 receptor (Homo sapiens) (Q969F8 whole entry, looked up): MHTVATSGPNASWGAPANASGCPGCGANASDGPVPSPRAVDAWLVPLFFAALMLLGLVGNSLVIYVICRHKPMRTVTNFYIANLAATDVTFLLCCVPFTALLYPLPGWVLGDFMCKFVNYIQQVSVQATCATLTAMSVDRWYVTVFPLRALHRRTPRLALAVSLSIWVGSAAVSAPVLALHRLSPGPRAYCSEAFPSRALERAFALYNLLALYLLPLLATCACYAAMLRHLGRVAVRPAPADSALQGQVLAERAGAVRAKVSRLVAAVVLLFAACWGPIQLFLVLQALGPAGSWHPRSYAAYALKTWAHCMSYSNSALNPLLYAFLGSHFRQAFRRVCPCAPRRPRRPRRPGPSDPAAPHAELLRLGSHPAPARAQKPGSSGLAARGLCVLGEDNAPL

The nature of experiment [4]: G protein-coupled receptor (GPCR) small molecule agonists, calcium flux assay: HEK293 wild type cell line counter screen (AID 1920065). The method in brief:
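Seed cells, incubate 18 h (37 C, 5% CO2); add calcium dye, 1 h at 37 C; pin-transfer compounds, ATP control or DMSO; read fluorescence 480/540 nm each second for 3 min.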

The nature of experiment [5]: p53 small molecule agonists, cell-based qHTS assay with human liver microsomes (AID 1963577). The method in brief: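 p53RE-bla cells, 4,000/well, compound added after 5 h, with human liver microsomes 0.5 mg/mL and NADPH 0.5 mg/mL final; 16 h at 37 C, then LiveBLAzer 2 h RT, fluorescence.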
Experiment [6] is described as follows: p53 small molecule agonists, cell-based qHTS assay with rat liver microsomes (AID 1963578). Put shortly: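 p53RE-bla cells, 4,000/well, pre-incubated 5 h, then given compounds plus rat liver microsomes (0.5 mg/mL final) and NADPH (0.5 mg/mL final). Incubation 16 h at 37 C; beta-lactamase reporter read by LiveBLAzer fluorescence after 2 h at room temperature.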

Experiment [7] is described as follows: p53 small molecule agonists, cell-based qHTS assay with human liver microsomes: qHTS cell viability counter screen (AID 1963579). Also: nearly all actives have a fitted effect of over 45% in size. Put shortly: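 p53RE-bla cells, 4,000/well, dosed 5 hours after plating, with human liver microsomes (0.5 mg/mL final) plus NADPH (0.5 mg/mL final), 16 hours at 37 C. Viability read as CellTiter-Glo luminescence after 30 min at room temperature.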

The nature of experiment [8]: p53 small molecule agonists, cell-based qHTS assay with rat liver microsomes: qHTS cell viability counter screen (AID 1963580). Also: nearly all actives have a fitted effect of over 45% in size. Put shortly:
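Counter screen for cytotoxicity under metabolic activation: rat liver microsomes and NADPH, 0.5 mg/mL final each, added with compounds to p53RE-bla HCT-116 cells; 16 h at 37 C, then ATP luminescence read.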

Experiment [9] can be described thus: p53 small molecule agonists, cell-based qHTS assay: qHTS cell viability counter screen (AID 1963581). Also: nearly all actives have a fitted effect of over 45% in size. Put shortly:
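Viability was counter-screened in parallel with the p53 agonist reporter by measuring intracellular ATP luminescence in the same HCT-116 p53RE-bla wells after 16 h compound treatment at 37 C.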

Experiment [10] is described as follows: p53 small molecule agonists, cell-based qHTS assay (AID 1963582; active = well fitted activation curve with a large enough effect in the signal ratio in the repeat runs, not every such curve was filed as active; the % refers to the signal ratio). The method in brief: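 Cells carrying a p53-responsive bla reporter are treated with test compounds for 16 h at 37 C; beta-lactamase activity is then detected with LiveBLAzer B/G FRET substrate after 2 h at room temperature.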
The target in experiment [11] is 5-hydroxytryptamine receptor 2A (Homo sapiens) (UniProt P28223). Put plainly: 5-hydroxytryptamine receptor 2A (HTR2A) small molecule antagonists, cell-based qHTS assay (AID 1963586). Also: nearly all actives have a fitted effect of over 45% in size. Put shortly: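 CHO cells stably expressing human HTR2A were plated for 18 h at 37 C, then loaded with calcium dye for 1 h. Compounds were preincubated 5 min at room temperature before DOI (4 nM solution) was added. Kinetic fluorescence was read for 3 min.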
Chain of 5-hydroxytryptamine receptor 2A (Homo sapiens) (P28223 whole entry, looked up): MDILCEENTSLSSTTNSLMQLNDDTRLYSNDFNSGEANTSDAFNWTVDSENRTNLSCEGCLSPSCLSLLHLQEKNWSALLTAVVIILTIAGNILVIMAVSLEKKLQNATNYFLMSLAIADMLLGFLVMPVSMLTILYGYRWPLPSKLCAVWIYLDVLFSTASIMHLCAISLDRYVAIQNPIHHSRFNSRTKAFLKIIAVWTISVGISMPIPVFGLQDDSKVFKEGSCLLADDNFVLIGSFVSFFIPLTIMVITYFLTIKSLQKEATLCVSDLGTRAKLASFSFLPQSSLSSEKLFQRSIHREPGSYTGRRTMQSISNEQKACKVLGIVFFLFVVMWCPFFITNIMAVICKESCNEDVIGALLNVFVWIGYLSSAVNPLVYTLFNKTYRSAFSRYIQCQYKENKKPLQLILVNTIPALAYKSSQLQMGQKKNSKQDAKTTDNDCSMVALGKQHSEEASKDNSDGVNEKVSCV

For experiment [12] the target is unchanged. The experiment is described as follows: 5-hydroxytryptamine receptor 2A (HTR2A) small molecule agonists, cell-based qHTS assay (AID 1963587). Also: nearly all actives have a fitted effect of over 30% in size. Put shortly:
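HTR2A-CHO cells, plated 18 h at 37 C/5% CO2, dye-loaded 1 h at 37 C; compounds in DMSO added by pin tool (agonist mode). Intracellular calcium flux read as kinetic fluorescence on FDSS over 2 min at 1 s intervals.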

Experiment [13] deals with Muscarinic acetylcholine receptor M1 (Homo sapiens) (UniProt P11229). The experiment is described as follows: Cholinergic receptor muscarinic 1 (CHRM1) small molecule agonists, cell-based qHTS assay (AID 1963589). Also: nearly all actives have a fitted effect of over 35% in size. The method in brief: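 Cells were plated and incubated 18 h at 37 C/5% CO2, loaded with calcium dye for 1 h at 37 C, then treated with compounds in DMSO. Fluorescence was recorded kinetically at 1 sec intervals.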
Chain of Muscarinic acetylcholine receptor M1 (Homo sapiens) (P11229 whole entry, looked up): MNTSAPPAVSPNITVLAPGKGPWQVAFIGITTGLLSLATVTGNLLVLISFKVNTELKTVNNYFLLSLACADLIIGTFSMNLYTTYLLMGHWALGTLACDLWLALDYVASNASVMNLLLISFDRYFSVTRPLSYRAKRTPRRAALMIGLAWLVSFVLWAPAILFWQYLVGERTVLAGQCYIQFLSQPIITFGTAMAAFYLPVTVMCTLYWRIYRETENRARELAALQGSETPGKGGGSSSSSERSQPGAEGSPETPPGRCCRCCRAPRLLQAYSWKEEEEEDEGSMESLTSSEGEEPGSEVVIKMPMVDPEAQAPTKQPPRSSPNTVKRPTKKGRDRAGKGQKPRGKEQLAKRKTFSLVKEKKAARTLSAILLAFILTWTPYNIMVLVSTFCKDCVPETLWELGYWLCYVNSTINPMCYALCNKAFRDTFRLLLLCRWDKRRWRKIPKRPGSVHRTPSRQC

Experiment [14] can be described thus: cAMP Responsive Elements (CRE) small molecule agonists, cell-based qHTS assay (AID 1963590). Put shortly: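 Cells carrying a CRE-driven beta-lactamase reporter (HEK 293T) are seeded, incubated overnight (18 h), and treated with test compounds for 3 h at 37 C; reporter activity is then detected with a FRET substrate after 2 h at room temperature.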
Experiment [15] can be described thus: cAMP Responsive Elements (CRE) small molecule antagonists, cell-based qHTS assay (AID 1963591; active = well fitted inhibition curve with a large enough effect in the signal ratio in the repeat runs, not every such curve was filed as active; the % refers to the signal ratio). Put shortly: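 Cells (CRE-bla HEK 293T, DMEM with 10% dialyzed FBS and 25 mM HEPES) are seeded and incubated 18 h. Compounds are added with NKH477 agonist at 0.25 uM final for 3 h, then FRET substrate for 2 h.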
For experiment [16], the target named is Beta-2 adrenergic receptor (Homo sapiens) (UniProt P07550). Put plainly: Adrenergic beta2 receptor (ADRB2) small molecule antagonists, cell-based qHTS assay (AID 1963592). Also: series mostly up to about 92 µM; nearly all actives have a fitted effect of over 50% in size. Put shortly:
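Assay format: CHO-ADRB2 cells, 18-20hr seeding at 37C/5% CO2, then compound plus 1nM isoproterenol agonist mix for 0.5hr RT. Homogeneous time-resolved fluorescence cAMP detection after 1hr, expressed as 665/615 nm ratio.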

In experiment [17] the target is D(2) dopamine receptor (Homo sapiens) (UniProt P14416). The experiment is described as follows: Dopamine D2 receptor (DRD2) small molecule agonists, cell-based qHTS assay (AID 1963594). Also: nearly all actives have a fitted effect of over 35% in size. Put shortly: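 HEK293 cells stably expressing DRD2 were cultured 24 h at 37 C, then given Ro20-1724 (0.1 mM final) and compounds for 10 min at room temperature. NKH477 (200nM) was then added for 30 min. cAMP was read by HTRF.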
Chain of D(2) dopamine receptor (Homo sapiens) (P14416 whole entry, looked up): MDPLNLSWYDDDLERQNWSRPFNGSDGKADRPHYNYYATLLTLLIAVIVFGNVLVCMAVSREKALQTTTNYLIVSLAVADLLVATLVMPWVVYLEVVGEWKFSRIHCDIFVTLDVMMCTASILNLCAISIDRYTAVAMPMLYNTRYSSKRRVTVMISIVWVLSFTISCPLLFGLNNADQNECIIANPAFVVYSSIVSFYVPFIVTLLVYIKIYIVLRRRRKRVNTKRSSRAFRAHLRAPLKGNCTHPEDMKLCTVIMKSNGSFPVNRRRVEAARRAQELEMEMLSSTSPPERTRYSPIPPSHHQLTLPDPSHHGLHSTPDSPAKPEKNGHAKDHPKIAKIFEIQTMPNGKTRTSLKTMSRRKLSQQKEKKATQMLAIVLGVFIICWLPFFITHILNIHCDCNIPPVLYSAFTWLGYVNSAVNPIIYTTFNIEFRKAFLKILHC

The target is the same in experiment [18]. Put plainly: Dopamine D2 receptor (DRD2) small molecule antagonists, cell-based qHTS assay (AID 1963595; active = well fitted inhibition curve with a large enough effect in the signal ratio in the repeat runs, with a control signal flat; the % refers to the signal ratio). Put shortly: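 Readout: HTRF cAMP, cAMP-d2 competing with cellular cAMP for anti-cAMP cryptate, read after 1 h. Cells: DRD2-HEK293. Conditions: 0.1 mM Ro20-1724, 12 nM quinpirole, 200 nM NKH477, 30 min RT.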
Experiment [19] concerns the target Muscarinic acetylcholine receptor M1 (Homo sapiens) (UniProt P11229). Put plainly: Cholinergic receptor muscarinic 1 (CHRM1) small molecule antagonists, cell-based qHTS assay (AID 1963588). Also: nearly all actives have a fitted effect of over 40% in size. Also: potency is read from the fitted curve at half-maximal effect. The method in brief:
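Compounds were tested at 15 concentrations in three independent runs. Dye-loaded CHRM1-CHO cells were exposed 5 min at room temperature before stimulation by acetylcholine added at 50nM. Intracellular calcium was read kinetically on FDSS for 3 min.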

Chain of Gonadotropin-releasing hormone receptor (Homo sapiens) (P30968 whole entry, looked up): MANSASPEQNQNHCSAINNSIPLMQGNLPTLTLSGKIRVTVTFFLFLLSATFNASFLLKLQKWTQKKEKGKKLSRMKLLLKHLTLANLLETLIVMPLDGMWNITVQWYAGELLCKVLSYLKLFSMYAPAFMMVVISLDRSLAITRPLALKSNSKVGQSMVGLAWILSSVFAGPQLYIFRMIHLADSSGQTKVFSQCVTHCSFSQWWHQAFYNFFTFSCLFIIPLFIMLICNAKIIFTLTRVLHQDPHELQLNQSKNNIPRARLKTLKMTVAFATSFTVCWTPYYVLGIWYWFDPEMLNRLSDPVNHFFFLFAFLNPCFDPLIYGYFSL
Chain of Beta-2 adrenergic receptor (Homo sapiens) (P07550 whole entry, looked up): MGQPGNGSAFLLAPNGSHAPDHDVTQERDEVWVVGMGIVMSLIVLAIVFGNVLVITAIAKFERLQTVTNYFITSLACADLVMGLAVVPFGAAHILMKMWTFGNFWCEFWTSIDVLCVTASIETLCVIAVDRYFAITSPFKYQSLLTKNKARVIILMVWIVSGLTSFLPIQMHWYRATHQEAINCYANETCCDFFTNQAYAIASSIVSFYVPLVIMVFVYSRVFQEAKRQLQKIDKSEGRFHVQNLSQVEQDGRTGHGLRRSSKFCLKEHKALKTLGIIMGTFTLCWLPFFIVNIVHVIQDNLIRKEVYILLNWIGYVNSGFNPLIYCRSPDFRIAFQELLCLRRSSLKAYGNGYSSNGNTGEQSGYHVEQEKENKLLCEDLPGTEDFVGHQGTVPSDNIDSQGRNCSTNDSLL

In the case of `CCc1cccc(CC)c1`, the Potency result in [1], in experiment [2], in experiment [5], in experiment [6], in experiment [7] and in [8] was “inactive” each time. In addition, the Potency result in experiment [9], in experiment [10], in experiment [11], in [12], in experiment [13] and in [14] was “inactive” in each case. Further, the Potency result in experiment [15], in experiment [16], in experiment [17] and in experiment [18] was “inactive” throughout. The result in experiment [3] and in experiment [4] was inactive.

In the case of `Cc1ccc(NC(N)=O)cc1`, the Potency result in experiment [1], in experiment [2], in experiment [5], in experiment [6], in [7] and in [8] was “inactive” in each case. Also, the Potency entry in experiment [9], in experiment [10], in experiment [11], in experiment [12], in experiment [19] and in experiment [13] was “inactive” in each case. The Potency result in [14], in [15], in experiment [16], in experiment [17] and in experiment [18] was “inactive” throughout. The result in [3] and in experiment [4] was inactive.

Take `CCOC(=O)c1ccc(OC(=O)CCCCCN=C(N)N)cc1`: the Potency result in experiment [1], in [2], in [5], in experiment [6], in experiment [7] and in experiment [8] was “inactive” throughout. In addition, the Potency entry in experiment [9], in experiment [10], in [12], in experiment [13], in experiment [14] and in experiment [16] was “inactive” in each case. In addition, the Potency result in [17] is “inactive”. Further, the outcome in experiment [3] and in [4] was inactive. Moreover, in [19], the Potency was 7.29 µM (active).

Consider `CO[Si](CCCNc1ccccc1)(OC)OC`, for which the Potency entry in experiment [1], in [2], in experiment [5], in experiment [6], in experiment [7] and in experiment [8] was “inactive” in each case. Besides, the Potency entry in [9], in experiment [10], in experiment [11], in experiment [12], in experiment [19] and in experiment [13] was “inactive” in each case. Moreover, the Potency entry in experiment [14], in experiment [15], in experiment [16], in experiment [17] and in [18] was “inactive” throughout. For the same compound, the outcome in experiment [3] and in [4] was inactive.

Turning to `Cc1nc(C)nc(N2C[C@@H](C)N(c3ccnc([C@@H](C)O)n3)[C@@H](C)C2)n1`, the Potency entry in experiment [1], in experiment [2], in experiment [5], in [6], in [7] and in experiment [8] was “inactive” throughout. Also, the Potency result in experiment [9], in experiment [10], in experiment [11], in experiment [12], in experiment [13] and in experiment [16] was “inactive” in each case. The Potency entry in [17] and in experiment [18] was “inactive” in each case. For the same compound, the result in experiment [3] and in experiment [4] was inactive.

Regarding `CCCCCC(C)N` (stereo not given), the Potency entry in experiment [1], in [2], in [5], in experiment [6], in experiment [7] and in [8] was “inactive” each time. Also, the Potency entry in experiment [9], in experiment [10], in experiment [11], in experiment [12], in experiment [19] and in experiment [13] was “inactive” each time. In addition, the Potency entry in [15], in experiment [16], in [17] and in experiment [18] was “inactive” each time. Besides, the outcome in [3] and in experiment [4] was inactive.

`COc1ccc(CCN(C)CCCC(C#N)(c2cc(OC)c(OC)c(OC)c2)C(C)C)cc1OC` (stereo not given): the Potency result in [1], in experiment [2], in [5], in [6], in experiment [7] and in [8] was “inactive” each time. For the same compound, the Potency result in experiment [9], in [10], in [13], in experiment [14], in experiment [16] and in [18] was “inactive” throughout. Also, the outcome in experiment [3] and in [4] was inactive.
